Compound activity (PubChem BioAssay)
FLuc inh – inhibitors of firefly (Photinus pyralis) luciferase. purified P. pyralis luciferase, luminescence, biochemical. 76,000 compounds, 2.5% hits. Potency, µM (top dose mostly 115 µM), most hits filed as inhibitors; note: nearly all actives have a fitted effect of over 65% in size
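Purified 10nM P. pyralis luciferase with 10uM D-luciferin and 10uM ATP in 50mM Tris acetate pH 7.5, 10mM Mg acetate, 0.01% Tween-20, 0.05% BSA. qHTS titration; luminescence read by CCD imager.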
GPT2 inh – GPT2 alanine aminotransferase inhibition; Q8TD30; Recombinant GPT2, coupled pyruvate oxidase/HRP Amplex Red fluorescence; Potency, µM (series often up to 57.7 µM), actives largely listed as inhibitors; 100,000 compounds, 0.25% hits; AID 1671188; note: nearly all actives have a fitted effect of over 60% in size
Target sequence (Q8TD30 whole entry, looked up): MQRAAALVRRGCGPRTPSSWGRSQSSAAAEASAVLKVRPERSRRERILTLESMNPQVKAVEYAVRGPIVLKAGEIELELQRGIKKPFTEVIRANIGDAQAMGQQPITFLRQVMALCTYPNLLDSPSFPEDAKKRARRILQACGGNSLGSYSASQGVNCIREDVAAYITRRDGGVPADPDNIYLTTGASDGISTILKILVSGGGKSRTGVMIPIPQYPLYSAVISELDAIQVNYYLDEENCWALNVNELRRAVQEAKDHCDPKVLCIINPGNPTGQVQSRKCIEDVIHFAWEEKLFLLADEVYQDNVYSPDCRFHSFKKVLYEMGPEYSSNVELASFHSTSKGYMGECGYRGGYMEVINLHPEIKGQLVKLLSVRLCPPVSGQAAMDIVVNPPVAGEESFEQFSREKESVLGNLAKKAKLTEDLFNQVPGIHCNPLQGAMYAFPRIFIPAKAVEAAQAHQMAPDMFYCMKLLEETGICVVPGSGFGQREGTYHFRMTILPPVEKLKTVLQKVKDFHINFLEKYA
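Fluorescence read-out: pyruvate from GPT2 turnover coupled to pyruvate oxidase, HRP and Amplex Red (0.2mM ThPP, 0.2U/mL PO and HRP, 50uM Amplex final). Substrates 250uM a-KG, 2mM L-alanine; enzyme 10ng/uL; 30 min RT.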
NPR1 antag – blocks ANP-stimulated signaling of human Npr1 receptor. P16066. HEK293 hNpr1 GloSensor cGMP, ANP-stimulated luminescence. AID 1347048. 76,000 compounds, 1.6% hits. Potency, µM (highest dose often 46.3 µM), hits mostly inhibitors; calls by dose curve; note: nearly all actives have a fitted effect of over 60% in size
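HEK293 cells stably expressing human Npr1 and cGMP GloSensor pGS-40F, loaded 2 h with 2% GloSensor reagent, given compound 30 min at room temperature. Luminescence read before and 20 min after 0.1 nM hNppA.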
NIH3T3 tox – kills NIH 3T3 cells. NIH 3T3 viability, CellTiter-Glo ATP luminescence, 48-72 h. Potency, µM (top dose mostly 96.7 µM), most hits filed as inhibitors. 94,000 compounds, 4.3% hits. AID 1345082; note: nearly all actives have a fitted effect of over 55% in size
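Mouse fibroblast NIH 3T3 cells, 400 per well, received compound via pintool and were incubated for 48 or 72 hr prior to CellTiter-Glo ATP luminescence measurement.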
HEK293 tox – cytotoxic compounds in HEK 293 cells. AID 1345083. HEK 293 viability, ATP luminescence (CellTiter-Glo), 48-72 h. Potency, µM (titrated, usually from 115 µM), hits mostly inhibitors. 94,000 compounds, 6.6% hits; note: nearly all actives have a fitted effect of over 60% in size
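HEK 293 seeded at 250 cells/well receive compound via pintool. After 48 or 72 hr at 37 degree Celsius, 5% CO2 and 95% humidity, CellTiter-Glo is dispensed and luminescence read following 10 min at room temperature.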
Large screens that a line does not name were inactive. Rows were chosen to be rich in hits. Some 10% of all compounds tested hit in one or more screens of this group. Unless noted, calls come from the whole dose curve; as a rule, active = well fitted curve in the direction sought with a large enough effect; inconclusive = small, poorly fitted or top-dose-only effect, or another doubt; inactive = no such curve, though single readings can be large; an effect the other way counts as inactive or inconclusive.

O=C(NCCc1ccccc1)C1CCN(C(=O)[C@H]2CCC[C@@H](O)C2)CC1	GPT2 inh inconclusive
COc1ccc(NC(=O)c2ccc3c(c2)NC(C)(COCC2CC2)CO3)cn1 (centres undefined)	FLuc inh inconclusive, NIH3T3 tox inconclusive, HEK293 tox inconclusive
Cc1ccc(Cl)c(OCC(=O)c2ccc3c(c2)N(CCCC(=O)N2CCOCC2)C(=O)CO3)c1	HEK293 tox inconclusive
CCN1c2cc(C(=O)Nc3cccc(C#N)c3)ccc2C(=O)N2CCCCC21 (centres undefined)	NIH3T3 tox inconclusive, HEK293 tox inconclusive
COCCCNC(=O)c1cn2cc(-c3ccc(OC)cc3)sc2n1	NIH3T3 tox 39.8µM, HEK293 tox 79.4µM (no result: FLuc inh, NPR1 antag)
O=C(Nc1ccc(Cl)cc1F)N1CCc2nc3cc[nH]n3c(=O)c2C1	none
Cc1ccc(S(=O)(=O)N[C@H]2C[C@@H](c3nc(-c4ccc5c(c4)OCO5)no3)N(C)C2)cc1	GPT2 inh inconclusive, NPR1 antag inconclusive, NIH3T3 tox inconclusive, HEK293 tox inconclusive
CCOC(=O)C[C@@H]1C[C@@H](C(C)C)[C@H](CNC(=O)c2ccncc2)C=C1C	NPR1 antag inconclusive, NIH3T3 tox inconclusive, HEK293 tox 89µM
OCc1cccc(-c2ccc3ncc(Nc4cccnc4)n3n2)c1	GPT2 inh inconclusive, NIH3T3 tox inconclusive
Cc1ccc2nc(CO[C@H]3CN(Cc4ccc(Cl)cc4)C[C@H]3F)[nH]c2c1	NPR1 antag inconclusive, NIH3T3 tox inconclusive, HEK293 tox 89µM
COc1ccc2nc3n(c2c1)[C@@H](CNC(=O)c1ccccc1)COC3	NIH3T3 tox inconclusive
Cc1ccc(NC(=O)N2CCc3c(c4ccccc4n3C)C2)cc1C	FLuc inh inconclusive, NIH3T3 tox inconclusive, HEK293 tox 45µM
COc1ccccc1NC(=O)c1cc2c(n1C)CCN(Cc1ccc(F)cc1)C2	FLuc inh 16µM, NIH3T3 tox inconclusive, HEK293 tox 32µM
COc1ccc(CNC2(Cc3cc(-c4ccc(F)cc4)on3)COC2)cc1	GPT2 inh inconclusive, NIH3T3 tox inconclusive, HEK293 tox inconclusive
O=C(Nc1cc(-c2cccnc2)nn1-c1ccccc1)c1ccc(C(F)(F)F)cc1	NIH3T3 tox 31.6µM, HEK293 tox inconclusive (no result: FLuc inh, NPR1 antag)
CCc1cccc(NC(=O)Cn2c(N3CCc4ccccc4C3)nc(C)cc2=O)c1	NPR1 antag inconclusive, NIH3T3 tox 28µM, HEK293 tox inconclusive
Cn1cnc(S(=O)(=O)N2CCCCCCNC(=O)[C@@H]3CCC[C@@H]32)c1	none
O=C([C@H]1C[C@H](Oc2ccccc2)CN1S(=O)(=O)Cc1ccccc1)N1CCOCC1	none
Cc1ccc(-c2nc(C(=O)NCc3ccccc3F)no2)cc1	FLuc inh 22.4µM
NC(=O)c1cccnc1OC1CCN(C(=O)c2cccs2)C1 (centres undefined)	none
CCN(CC)C(=O)c1csc(-c2cccc(OC(C)C)c2)n1	NPR1 antag inconclusive, NIH3T3 tox inconclusive, HEK293 tox 39.8µM
O=C1COc2ccc(-c3cc(F)cc(F)c3)nc2CN1Cc1ccccc1F	NIH3T3 tox inconclusive, HEK293 tox 89µM
Cn1ccc(C(=O)N2CC(COc3ccccc3)C3(C2)CN(c2ccccc2)C3)n1 (centres undefined)	NIH3T3 tox 100µM, HEK293 tox inconclusive
C[C@@H](NC(=O)C[C@@H]1c2nc(-c3cccnc3)sc2C[C@@H]2[C@](C)(CO)[C@H](O)CC[C@]21C)c1ccccc1	NIH3T3 tox 20µM, HEK293 tox inconclusive
O=C(c1nc(-c2ccccc2)c2ccccn12)N1CCOCC1	NIH3T3 tox inconclusive, HEK293 tox 89µM
CC(CCc1ccccc1)NC(=O)CN1C(=O)NC(c2ccc(Cl)cc2)C2=C1COC2=O (centres undefined)	NIH3T3 tox inconclusive, HEK293 tox 40µM
COc1ncccc1-c1n[nH]c2c1CC(=O)N(Cc1ccccc1)C2	NIH3T3 tox 25µM
COc1ccc(CN2CCC3(C2)C(=O)N(Cc2ccccc2)c2ccccc23)cc1 (centres undefined)	NPR1 antag inconclusive, NIH3T3 tox 35µM, HEK293 tox 40µM
COc1ccc(NC(=O)c2ccc(CN3C(=O)NC4(CCOCC4)C3=O)cc2)cc1	FLuc inh 28µM
Cc1cnc(C2CCOCC2)n1C1CCN(C(=O)Nc2ccc3c(c2)OCCO3)CC1	FLuc inh 35µM
CCc1ccccc1NC(=O)Cn1c(N2CCc3ccccc3C2)nc(C)cc1=O	GPT2 inh inconclusive, NPR1 antag inconclusive, NIH3T3 tox 18µM, HEK293 tox inconclusive
Oc1ccc(CCC2CCCCN2Cc2nc(Cc3cccc(F)c3)no2)cc1 (centres undefined)	NIH3T3 tox inconclusive, HEK293 tox 22µM
Cc1ccccc1NC(=O)C1CC(=O)N(c2n[nH]c3cccc(F)c23)C1 (centres undefined)	none
COc1ccc(C(=O)Nc2ccc([C@H]3OCC(=O)N(Cc4ccncc4)[C@@H]3CO)cc2)cc1OC	NIH3T3 tox 89µM
COc1ccc(OCC(O)CN2CCC(=O)N(C)Cc3cc(OC)ccc32)cc1 (centres undefined)	NIH3T3 tox inconclusive (no result: FLuc inh, GPT2 inh, NPR1 antag)
Cn1ncc2c(C(=O)N3CCN(Cc4ccccc4)CC3)cc(-c3ccccc3F)nc21	NIH3T3 tox inconclusive, HEK293 tox 40µM (no result: FLuc inh, GPT2 inh, NPR1 antag)
O=C(C[C@@H]1CCNC[C@@H]1Cc1cc(CSc2ccccc2)on1)NCc1ccc(F)cc1	GPT2 inh inconclusive, NIH3T3 tox inconclusive, HEK293 tox inconclusive
O=C1COc2ccc(-c3cccc(O)c3)nc2CN1CCOc1ccccc1	NPR1 antag inconclusive, NIH3T3 tox inconclusive, HEK293 tox 100µM
Cc1nc(CN2Cc3nc(-c4ccc(Cl)cc4)ccc3OCC2=O)cs1	NPR1 antag inconclusive, NIH3T3 tox inconclusive, HEK293 tox inconclusive
O=C(NCC1CN(Cc2ccncc2)CC12CN(c1ccccc1)C2)Nc1ccccc1 (centres undefined)	NIH3T3 tox inconclusive, HEK293 tox inconclusive
O=C(c1ccc(F)cc1)N1CCC[C@H](c2nc(-c3ccc(F)cc3)no2)C1	none (no result: FLuc inh, NPR1 antag, NIH3T3 tox, HEK293 tox)
Cc1ccc(-c2cnc([C@@H]3COCCN3C3CCC3)[nH]2)cc1	none
COc1ccc(C(=O)N2CCC3(CC2)CC(c2nc(C)no2)N(C)C3)c(OC)n1 (centres undefined)	none
Cc1cccc(C(=O)N2CCC(Cc3nc(C(C)C)no3)CC2)c1	NIH3T3 tox inconclusive, HEK293 tox inconclusive
COc1ccc(N2CC(c3noc(-c4cc(C)cc(C)c4)n3)CC2=O)cc1 (centres undefined)	GPT2 inh inconclusive, NIH3T3 tox inconclusive, HEK293 tox inconclusive
CS(=O)(=O)N1CCOc2ccc(CCC(=O)NCCN3CCOCC3)cc2C1	none
Cc1ccc(-c2cccc(CN3CCCC(NC(=O)C4CCCC4)C3)c2)cc1Cl (centres undefined)	none (no result: FLuc inh, NPR1 antag)
COc1ccc2n[nH]c(CN3CCC(C(C)N4CCCC4)CC3)c2c1 (centres undefined)	none
O=C(CCC(F)(F)F)N1CCCC(CCc2c(F)cccc2F)C1 (centres undefined)	NIH3T3 tox inconclusive
